Assay results: PubChem BioAssay (NCATS)
Several values for one entry are separate records, joined by “and”; a condition that tells them apart may be missing. Identical values can stand only once. Records with an inconclusive call do not appear. Activity calls are given as the source filed them. Unless noted, calls follow the shape of the dose curve; as a rule, active = well fitted curve in the direction sought with a large enough effect; inconclusive = small, poorly fitted or top-dose-only effect, or another doubt; inactive = no such curve, though single readings can be large; an effect the other way counts as inactive or inconclusive.

What was measured:
[1] = molecular target: Glucocorticoid receptor (Homo sapiens) (UniProt P04150); experiment: qHTS assay for small molecule agonists of glucocorticoid receptor signaling (AID 588532; active = well fitted curve in the direction sought with a large enough effect in the signal ratio, with a control signal flat; the % refers to the signal ratio;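 also: 100% = dexamethasone at 0.1 µM and 0% = DMSO only wells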); settings: HeLa MMTV-bla, beta-lactamase ratio, agonist, 18 h; stronger effect = higher value; percent of dexamethasone control, DMSO zero
How it was run: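 MMTV-bla HeLa, beta-lactamase reporter; medium with 1% charcoal/dextran-stripped FBS; cpds up to 92 uM, 18 h, 37 C; CCF4 readout 460/530 nm; Hill fit → EC50, efficacy vs 0.1 uM dexamethasone = 100%.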

[2] = qHTS assay for small molecule antagonists of peroxisome proliferator-activated receptor delta signaling (AID 588535); settings: HEK293T PPARd-UAS-bla, beta-lactamase FRET ratio, 18 h; 460 nm channel;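 also: cells co-treated with a PPAR-delta agonist as stimulator during compound exposure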
How it was run: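 Reporter: UAS-bla under PPAR-delta response element, HEK293T host. Medium: 2% charcoal/dextran FBS. Dosing: titration, 18 hrs, 37 C. Detection: CCF4, 2 hrs RT, 405 ex/460 and 530 em.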

[3] = molecular target: Peroxisome proliferator-activated receptor gamma (Homo sapiens) (UniProt P37231); experiment: qHTS assay for small molecule agonists of peroxisome proliferator-activated receptor gamma signaling (AID 588536; active = well fitted curve in the direction sought with a large enough effect in the signal ratio, with a control signal flat, not every such curve was filed as active; the % refers to the signal ratio;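 also: 0% = DMSO basal wells and 100% = rosiglitazone at 2 µM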); settings: HEK293 PPARg-UAS-bla, beta-lactamase ratio, 16 h, percent of rosiglitazone response, DMSO as zero; series mostly up to 76.7 µM
How it was run: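 Ratiometric blue/green fluorescence (405 nm excitation; 460 and 530 nm emission) from CCF4-loaded HEK293 reporter cells serves as signal. Exposure to test compounds lasts 16 h at 37 C in medium containing 1% charcoal/dextran-treated serum.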

[4] = molecular target: Peroxisome proliferator-activated receptor gamma (Homo sapiens) (UniProt P37231); experiment: qHTS assay for small molecule antagonists of peroxisome proliferator-activated receptor gamma signaling (AID 588537; active = well fitted inhibition curve with a large enough effect in the signal ratio, with a control signal flat, not every such curve was filed as active; the % refers to the signal ratio;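 also: reporter cells co-stimulated with 50 nM rosiglitazone agonist during compound treatment; % of control where 0% means no effect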); settings: HEK293 PPARg-UAS-bla, beta-lactamase ratio, antagonist mode; series mostly up to 76.8 µM
How it was run: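 We seeded GeneBLAzer HEK293 reporter cells at 3000 per well, allowed 6-6.5 h attachment at 37 C, then co-treated with test compound titrations and 50 nM rosiglitazone overnight (16 h). Inhibition was quantified from 460/530 nm emission ratios.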

[5] = molecular target: Vitamin D3 receptor (Homo sapiens) (UniProt P11473); experiment: qHTS assay for small molecule antagonists of vitamin D receptor signaling (AID 588541; calls by dose curve;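 also: receptor activated by calcitriol during compound treatment; % is scaled to controls: 0 for no effect and ±100 for the full control effect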); settings: HEK293T VDR-UAS-bla, beta-lactamase ratio, antagonist mode; series mostly up to 76.7 µM
How it was run: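 VDR-UAS-bla HEK293T cells (2000/well, 2% charcoal-stripped FBS) were treated with titrated compounds plus 1-alpha,25-dihydroxyvitamin D3 (50 nM or 3 nM final) for 16 h at 37 C. CCF4 beta-lactamase fluorescence was read; Hill fits gave IC50.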

[6] = molecular target: Vitamin D3 receptor (Homo sapiens) (UniProt P11473); experiment: qHTS assay for small molecule agonists of vitamin D receptor signaling (AID 588543; calls by dose curve;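 also: 0% = DMSO basal and 100% = reference agonist control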); settings: HEK293T VDR-UAS-bla, beta-lactamase ratio, 16 h; series mostly up to 76.8 µM
How it was run: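 VDR-UAS-bla HEK293T cells, 2000/well, 2% charcoal-stripped FBS; compound titration 16 h at 37 C; CCF4 beta-lactamase ratio read. Normalized to 50 nM 1-alpha,25-dihydroxyvitamin D3 (100%) and DMSO; Hill fit gives EC50, efficacy.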

[7] = qHTS assay for small molecule agonists of retinoid X receptor alpha signaling (AID 588544; calls by dose curve;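 as to activation: 0% = DMSO basal wells and 100% = reference agonist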); settings: HEK293T RXRa-UAS-bla, beta-lactamase reporter, 18 h; 530 nm emission
[8] = molecular target: Retinoic acid receptor RXR-alpha (Homo sapiens) (UniProt P19793); experiment: as above; settings: HEK293T RXRa-UAS-bla, beta-lactamase reporter, 18 h; series mostly up to 76.7 µM
[9] = molecular target: Thyroid hormone receptor beta (Homo sapiens) (UniProt P10828); experiment: qHTS assay for small molecule agonists of thyroid hormone receptor beta signaling (AID 588545; calls by dose curve;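 also: 0% = DMSO only and 100% = 10 nM T3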); settings: TR-UAS-bla GripTite HEK 293, beta-lactamase ratio, agonist mode, 18 h; series mostly up to 76.7 µM
How it was run: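 Compounds were tested as agonists in TR-UAS-bla-GripTite HEK 293 cells. After 18 hrs at 37 C, CCF4 substrate was added and fluorescence read after 2 hrs at room temperature.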

[10] = qHTS assay for small molecule antagonists of retinoid X receptor alpha signaling (AID 588546; active = well fitted inhibition curve with a large enough effect in the signal ratio, with a control signal flat, not every such curve was filed as active; the % refers to the signal ratio;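 also: cells stimulated with 9-cis-retinoic acid as agonist; % is scaled to controls: 0 for no effect and ±100 for the full control effect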); settings: HEK293T RXRa-UAS-bla, beta-lactamase ratio, antagonist mode; measured here: W530 green channel, cytotoxicity proxy
How it was run: (§1)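 Beta-lactamase reporter inhibition, read as CCF4 fluorescence ratio (ex 405, em 460/530 nm) after 2 h at RT. HEK293T UAS-bla cells, 2500/well, were stimulated with 9-cis-RA at 500 or 100 nM final alongside test compound for 18 h at 37 C.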

[11] = molecular target: Retinoic acid receptor RXR-alpha (Homo sapiens) (UniProt P19793); experiment: as above; settings: HEK293T RXRa-UAS-bla, beta-lactamase ratio, antagonist mode
How it was run: as §1

[12] = qHTS assay for small molecule activators of the p53 signaling pathway (AID 651743; active = well fitted activation curve with a large enough effect in the signal ratio, not every such curve was filed as active; the % refers to the signal ratio; also: % of control where 0% means no effect); settings: HCT-116 p53RE-bla, beta-lactamase FRET ratio, 16 h; activation: stronger effect = higher value
How it was run: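 Cell-based beta-lactamase reporter (p53 response elements, HCT-116 background). After a 5-hour preincubation, cells received compound for 16 hours at 37 C; substrate development ran 2 hours at room temperature.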

[13] = molecular target: Peroxisome proliferator-activated receptor alpha (Homo sapiens) (UniProt Q07869); experiment: qHTS assay for small molecule agonists of the peroxisome proliferator-activated receptor alpha (PPARalpha) signaling pathway (AID 651778); settings: PathHunter PPARalpha complementation, chemiluminescence, 6 h; max response: stronger effect = higher value; also: % of control where 0% means no effect
How it was run: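 Cells plated at 2,000/well and held overnight at 37 C, 5% CO2, then compound added by pin tool for 6 hr; after PathHunter detection reagent and 60 min at room temperature, chemiluminescence from enzyme complementation was read.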

[14] = qHTS assay for small molecule agonists of the antioxidant response element (ARE) signaling pathway measured by Nrf2-dependant transcriptional activity (AID 720636; active = well fitted curve in the direction sought with a large enough effect in the repeat runs; an effect the other way counts as inactive or inconclusive;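 also: HepG2 cells with an ARE-driven luciferase reporter; % of control where 0% means no effect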); settings: ARE-luc HepG2, Nrf2 luciferase reporter, 16 h; series mostly up to 92.4 µM
How it was run: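 First, ARE-luc HepG2 cells attached for 6 hr at 37 C in 1% dialyzed FBS medium. Next, compound or DMSO was added and incubated 16 hr. Finally, ONE-Glo reagent was added and luminescence measured after 30 min.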

[15] = qHTS assay for cell viability of HEK293 cells (AID 743288); settings: ATP luminescence (CellTiter-Glo), 18 h; max response: stronger effect = lower value; also: % is scaled to controls: 0 for no effect and ±100 for the full control effect; nearly all actives have a fitted effect of over 50% in size
How it was run: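 Parental HEK293 cells, 2,000 per well, preincubated at least 5 h at 37 C, then exposed to compounds in DMSO for 18 h at 37 C. Viability by CellTiter-Glo ATP luminescence after 30 min at room temperature.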

[16] = qHTS assay for cell viability of the p53RE-bla HCT-116 cell line (AID 743292); settings: p53RE-bla HCT-116 viability, ATP luminescence, 16 h; series mostly up to 95 µM; also: % is scaled to controls: 0 for no effect and ±100 for the full control effect; nearly all actives have a fitted effect of over 55% in size
How it was run: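 Quantitative high-throughput format: compounds in DMSO were pinned onto p53RE-bla HCT-116 cells (4,000/well) and incubated 16 h at 37 C. Total intracellular ATP, read by CellTiter-Glo luminescence, reflects viable cell number.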

[17] = qHTS assay for environmental chemicals that activate the Aryl hydrocarbon Receptor (AhR) signaling pathway (AID 651777); settings: 1A2-DRE human hepatoma cells, luciferase, 24 h; activation: stronger effect = higher value; also: % of control where 0% means no effect; nearly all actives have a fitted effect of over 15% in size
How it was run: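 AhR activation is scored as a rise in luciferase from a stable DRE–CYP1A2 promoter construct in human hepatoma cells. Treatment lasts 24 hr at 37 C; detection uses One-Glo after 30 min at room temperature.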

[18] = qHTS assay for small molecule agonists of the antioxidant response element (ARE) signaling pathway measured by Nrf2-dependant transcriptional activity - cell viability counter screen (AID 720653; active = well fitted curve in the direction sought with a large enough effect in the repeat runs; an effect the other way counts as inactive or inconclusive; also: % is scaled to controls: 0 for no effect and ±100 for the full control effect); settings: ARE-bla HepG2 viability, CellTiter-Glo ATP luminescence, 16 h; max response: stronger effect = lower value
How it was run: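 ARE-bla HepG2 cells (2,000/well) rested 5 hrs at 37C/5% CO2, then exposed to compounds in DMSO for 16 hrs. Viability was read in the same wells as intracellular ATP by luminescence, 30 min at room temperature after reagent addition.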

[19] = molecular target: Nuclear receptor subfamily 1 group I member 2 (Rattus norvegicus) (UniProt Q9R1A7); experiment: qHTS assay for small molecule activators of the rat pregnane X receptor (rPXR) signaling pathway (AID 651751; call rule not given here; also: 0% is about no effect); settings: rPXR reporter cells, luciferase (One-Glo), 24 h
[20] = qHTS assay for small molecule activators of the human pregnane X receptor (PXR) signaling pathway (AID 720659; call rule not given here; also: 0% is about no effect); settings: DPX-2 HepG2 CYP3A4-luciferase, 24 h; series mostly up to 92.3 µM

Sequence of Retinoic acid receptor RXR-alpha (Homo sapiens) (P19793 whole entry, looked up): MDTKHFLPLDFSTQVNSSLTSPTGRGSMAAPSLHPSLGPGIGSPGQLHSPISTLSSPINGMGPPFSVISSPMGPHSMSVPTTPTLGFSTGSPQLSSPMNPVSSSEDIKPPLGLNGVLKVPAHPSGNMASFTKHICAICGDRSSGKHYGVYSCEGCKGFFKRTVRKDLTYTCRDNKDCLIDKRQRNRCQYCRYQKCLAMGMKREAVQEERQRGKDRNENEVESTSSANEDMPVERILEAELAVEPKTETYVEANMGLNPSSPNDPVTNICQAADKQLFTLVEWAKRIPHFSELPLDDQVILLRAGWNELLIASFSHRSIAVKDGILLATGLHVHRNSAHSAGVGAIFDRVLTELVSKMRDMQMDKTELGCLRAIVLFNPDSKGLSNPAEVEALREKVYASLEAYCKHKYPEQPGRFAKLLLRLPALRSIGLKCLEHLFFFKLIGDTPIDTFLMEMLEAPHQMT
Sequence of Peroxisome proliferator-activated receptor gamma (Homo sapiens) (P37231 whole entry, looked up): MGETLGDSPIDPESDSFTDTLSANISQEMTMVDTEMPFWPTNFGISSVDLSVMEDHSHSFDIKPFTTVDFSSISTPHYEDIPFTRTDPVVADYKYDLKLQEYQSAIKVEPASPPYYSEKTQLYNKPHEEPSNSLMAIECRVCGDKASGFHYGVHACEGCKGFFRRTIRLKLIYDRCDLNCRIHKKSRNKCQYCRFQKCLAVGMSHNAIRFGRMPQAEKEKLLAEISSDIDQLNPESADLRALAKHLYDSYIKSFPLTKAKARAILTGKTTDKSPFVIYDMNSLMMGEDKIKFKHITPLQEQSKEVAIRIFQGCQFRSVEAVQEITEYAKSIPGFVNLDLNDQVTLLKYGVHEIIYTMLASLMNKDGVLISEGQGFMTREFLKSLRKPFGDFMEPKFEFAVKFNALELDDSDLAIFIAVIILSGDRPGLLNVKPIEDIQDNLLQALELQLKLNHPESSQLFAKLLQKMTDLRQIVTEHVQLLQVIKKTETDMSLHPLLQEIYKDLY
Sequence of Peroxisome proliferator-activated receptor alpha (Homo sapiens) (Q07869 whole entry, looked up): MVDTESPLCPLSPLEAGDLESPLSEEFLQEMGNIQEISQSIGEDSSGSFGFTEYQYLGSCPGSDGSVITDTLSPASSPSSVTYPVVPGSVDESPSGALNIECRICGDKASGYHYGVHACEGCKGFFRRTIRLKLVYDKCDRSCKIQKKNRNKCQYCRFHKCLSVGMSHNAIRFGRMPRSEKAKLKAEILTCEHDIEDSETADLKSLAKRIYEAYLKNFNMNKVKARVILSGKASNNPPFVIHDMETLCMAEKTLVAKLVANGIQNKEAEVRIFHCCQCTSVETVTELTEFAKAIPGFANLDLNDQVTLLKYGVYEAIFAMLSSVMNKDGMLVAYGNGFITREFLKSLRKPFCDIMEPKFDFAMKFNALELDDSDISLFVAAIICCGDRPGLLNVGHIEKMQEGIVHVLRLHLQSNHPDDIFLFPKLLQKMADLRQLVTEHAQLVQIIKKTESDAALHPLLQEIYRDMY
Sequence of Nuclear receptor subfamily 1 group I member 2 (Rattus norvegicus) (Q9R1A7 whole entry, looked up): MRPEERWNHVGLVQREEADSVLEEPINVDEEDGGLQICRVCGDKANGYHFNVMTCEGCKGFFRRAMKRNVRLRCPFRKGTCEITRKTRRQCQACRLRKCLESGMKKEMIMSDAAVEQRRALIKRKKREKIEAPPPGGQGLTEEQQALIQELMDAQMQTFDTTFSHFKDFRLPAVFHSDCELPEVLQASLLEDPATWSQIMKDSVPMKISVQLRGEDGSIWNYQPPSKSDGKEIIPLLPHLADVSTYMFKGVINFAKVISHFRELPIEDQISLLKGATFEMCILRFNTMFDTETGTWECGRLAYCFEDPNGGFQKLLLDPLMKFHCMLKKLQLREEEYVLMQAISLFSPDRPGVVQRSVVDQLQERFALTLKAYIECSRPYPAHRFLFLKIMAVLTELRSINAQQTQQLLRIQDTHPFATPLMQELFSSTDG
Sequence of Vitamin D3 receptor (Homo sapiens) (P11473 whole entry, looked up): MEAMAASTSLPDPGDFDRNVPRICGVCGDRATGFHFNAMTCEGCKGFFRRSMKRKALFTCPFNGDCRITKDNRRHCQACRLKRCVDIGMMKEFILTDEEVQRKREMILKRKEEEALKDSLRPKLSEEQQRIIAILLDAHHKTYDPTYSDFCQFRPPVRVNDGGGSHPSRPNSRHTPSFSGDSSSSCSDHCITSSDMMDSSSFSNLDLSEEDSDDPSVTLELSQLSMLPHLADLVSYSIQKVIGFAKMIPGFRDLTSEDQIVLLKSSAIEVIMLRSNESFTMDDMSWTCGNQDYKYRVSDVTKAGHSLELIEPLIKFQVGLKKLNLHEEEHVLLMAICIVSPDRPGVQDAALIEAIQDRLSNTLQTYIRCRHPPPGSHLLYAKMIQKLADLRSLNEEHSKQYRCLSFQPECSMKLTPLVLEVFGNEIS
Sequence of Thyroid hormone receptor beta (Homo sapiens) (P10828 whole entry, looked up): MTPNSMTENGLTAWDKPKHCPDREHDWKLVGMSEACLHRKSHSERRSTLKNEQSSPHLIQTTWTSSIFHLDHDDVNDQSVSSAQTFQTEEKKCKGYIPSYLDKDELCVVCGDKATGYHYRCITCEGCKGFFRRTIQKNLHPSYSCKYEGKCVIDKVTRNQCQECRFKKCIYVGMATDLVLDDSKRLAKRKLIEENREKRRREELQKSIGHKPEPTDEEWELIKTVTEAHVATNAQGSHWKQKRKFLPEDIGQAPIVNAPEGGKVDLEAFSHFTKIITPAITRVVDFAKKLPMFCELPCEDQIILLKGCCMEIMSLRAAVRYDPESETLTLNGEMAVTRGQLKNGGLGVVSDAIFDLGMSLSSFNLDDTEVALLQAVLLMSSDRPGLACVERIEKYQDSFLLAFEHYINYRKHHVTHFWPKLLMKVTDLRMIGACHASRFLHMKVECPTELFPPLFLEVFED
Sequence of Glucocorticoid receptor (Homo sapiens) (P04150 whole entry, looked up): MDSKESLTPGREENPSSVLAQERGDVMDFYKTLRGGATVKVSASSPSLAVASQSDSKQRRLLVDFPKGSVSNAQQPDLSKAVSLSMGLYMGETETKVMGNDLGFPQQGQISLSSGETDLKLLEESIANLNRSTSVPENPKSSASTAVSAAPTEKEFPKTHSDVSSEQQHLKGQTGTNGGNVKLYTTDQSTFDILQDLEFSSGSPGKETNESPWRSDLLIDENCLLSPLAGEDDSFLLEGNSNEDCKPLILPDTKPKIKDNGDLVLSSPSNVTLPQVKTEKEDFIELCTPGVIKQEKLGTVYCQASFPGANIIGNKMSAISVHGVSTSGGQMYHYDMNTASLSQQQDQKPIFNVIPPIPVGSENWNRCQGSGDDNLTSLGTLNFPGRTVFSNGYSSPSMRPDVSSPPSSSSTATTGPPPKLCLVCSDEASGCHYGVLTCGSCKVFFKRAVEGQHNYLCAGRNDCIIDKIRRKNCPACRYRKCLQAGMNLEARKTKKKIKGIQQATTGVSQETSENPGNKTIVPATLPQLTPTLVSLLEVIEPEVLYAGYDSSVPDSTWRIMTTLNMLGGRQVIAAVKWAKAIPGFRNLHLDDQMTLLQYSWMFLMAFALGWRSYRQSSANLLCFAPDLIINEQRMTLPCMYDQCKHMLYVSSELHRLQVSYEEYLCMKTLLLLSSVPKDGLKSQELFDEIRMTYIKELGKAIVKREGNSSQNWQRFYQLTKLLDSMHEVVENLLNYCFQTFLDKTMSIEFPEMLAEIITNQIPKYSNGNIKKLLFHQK

CC(C)(C)[C@H](O)[C@H](Cc1ccc(Cl)cc1)n1cncn1
inactive: activation [1] -0.93% | outcome [3] | Potency [4] | Potency [5] | outcome [6] | Potency [8] | Potency [9] | max response [11] -30.2% | activation [12] -1.23% and -2.31% | max response [13] -0.299% and 2.68% | Potency [14] | max response [15] -20.8% and -24.1% | Potency [16]
27.4%: max response [2]
-4.23%: max response [7]
9.09%: max response [10]

CCOCCOCCOCC
12.8%: max response [2]
-3.22%: max response [7]
-7.04%: max response [10]
inactive: activation [1] -5.25% | outcome [3] | Potency [4] | Potency [5] | outcome [6] | Potency [8] | Potency [9] | max response [11] -12.1% | activation [12] -1.74% | activation [17] 0.117% | max response [13] -2.34% | max response [18] -4.14% | max response [15] -13.3% | Potency [16] | max response [19] 1.72% | outcome [20]

CC(C)CCCCOC(=O)c1ccccc1C(=O)OCCCCC(C)C
inactive: activation [1] -8.95% | outcome [3] | Potency [4] | Potency [8] | Potency [9] | max response [11] -8.08% | activation [12] -3.26% | activation [17] 0.811% | max response [13] 2.93% | Potency [14] | max response [18] -11% | max response [15] -17.5% | max response [19] 13.4%
6.42%: max response [7]
-6.23%: max response [10]
-26.8%: max response [2]

CCCCCCCCCC(=O)OC
-5.35%: max response [2]
inactive: outcome [3] | Potency [4] | Potency [8] | Potency [9] | max response [11] 2.82% | activation [17] 0.259% | max response [13] 1.96% | Potency [14] | max response [18] -16.8% | max response [15] -11.5% | Potency [16] | max response [19] -1.31% | outcome [20]
-16.2%: max response [7]
-11.2%: max response [10]
